tim23-1 inh = inhibits growth of tim23-1 mutant yeast | 1.3% of 330,000 active | inhibition, % at 20 µM | S. cerevisiae tim23-1 growth, BacTiter-Glo luminescence, 24 h | AID 463212;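 active = growth inhibition of the mutant yeast at or above 50%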;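 note: temperature-sensitive mutant grown at 25 °C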
TIM10 inh = inhibits growth of TIM10 yeast strain. S. cerevisiae TIM10 strain growth, BacTiter-Glo luminescence, 24 h. 1.4% of 330,000 active. inhibition, % at 10 µM;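 active = inhibition of 40% or more at the single tested concentration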;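 note: wild-type TIM10 isogenic control strain grown at permissive 25 °C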
NALP3 yeast inh = inhibitors of NALP3 inflammasome in yeast. Yeast reconstituted NLRP3/ASC/caspase-1, beta-gal luminescence, 24 h. inhibition, % at 10 µM. 0.39% of 330,000 active. AID 2825;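 active = inhibition of 50% or more; inactive = inhibition below 50%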
PfHsp90 yeast 2 = inhibits growth of yeast expressing Plasmodium falciparum Hsp90; 0.32% of 310,000 active; inhibition, % at 9.4 µM; AID 504621; S. cerevisiae expressing PfHsp90, BacTiter-Glo ATP, 48 h; yeast lacking PDR1 and PDR3 efflux regulators;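 active = every replicate shows inhibition above about 80%, whatever the replicate mean, limit read from the data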
tim10-1 inh = growth inhibitors of tim10-1 mutant yeast. 2.2% of 330,000 active. inhibition, % at 20 µM. S. cerevisiae tim10-1 ts strain growth, BacTiter-Glo, 24 h;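 active = inhibition of at least 40%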;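 note: mutant grown at 25 °C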
NALP3 yeast conf = confirmation of NALP3 inhibitors in yeast | inhibition, % at 10 µM | yeast expressing human NALP3, luminescence | 81% of 1,300 active | shares compounds with NALP3 yeast inh; in the data active = inhibition above about 48%
Casp1 ASC ctr = counter-screen for NALP3 inhibitors: yeast caspase-1-ASC; shares compounds with NALP3 yeast inh; yeast expressing Caspase-1-ASC, luminescence counter screen; inhibition, % at 10 µM; 66% of 1,000 active; AID 488784
NALP3 yeast rt = confirmation retest of NALP3 inhibitors in yeast; shares compounds with NALP3 yeast inh; yeast expressing human NALP3, luminescence read-out; inhibition, % at 10 µM; 53% of 1,000 active
tim10-1 confirm = confirmation of tim10-1 mutant yeast growth inhibitors; AID 463213; S. cerevisiae tim10-1 ts strain growth, BacTiter-Glo, 24 h; inhibition, % at 20 µM; shares compounds with tim10-1 inh; 56% of 7,400 active;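 active = inhibition of yeast growth at or above a set limit in either of two repeat tests at 20 µM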;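 note: tim10-1 mutant grown at permissive 25 °C to find synthetic lethal compounds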
tim10 confirm = confirmation of TIM10 yeast growth inhibitors; shares compounds with TIM10 inh; S. cerevisiae tim10 strain growth, BacTiter-Glo luminescence, 24 h; inhibition, % at 10 µM; 63% of 4,600 active; AID 463215;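 active = inhibition of yeast growth at or above a set limit in either of two replicates at 10 µM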; note: this counterscreen used the strain with wild-type TIM10
Large screens that a line does not name were inactive (follow-up assays come after a bar, where shown). Only some compounds are listed: those with a hit (about 3.7% of all), similar ones and a draw of the others. Cut-off read from the data, not from the text of the source, unless noted: active = inhibition above about 50%; inactive = the rest.

COc1ccc(Sc2cc(C(F)(F)F)nc(-c3ccccn3)n2)cc1	TIM10 inh 45, NALP3 yeast inh 51 | NALP3 yeast conf 64 | Casp1 ASC ctr 55 | NALP3 yeast rt inactive | tim10 confirm 31
CCOC(=O)C1=C(C)NC(C)=C(C(=O)OCC)C1C(=O)OCC(=O)NCc1ccccc1OC	none (no result: PfHsp90 yeast 2)
S=C(NCCSCc1ccc(Cl)c(Cl)c1)Nc1ccccc1	TIM10 inh 45, NALP3 yeast inh 62, tim10-1 inh 54 | NALP3 yeast conf 71 | Casp1 ASC ctr 58 | NALP3 yeast rt inactive | tim10-1 confirm inactive | tim10 confirm inactive
CCN(C(=O)COC(=O)CCCN1C(=O)c2cccc3cccc(c23)C1=O)C1CCS(=O)(=O)C1 (stereo not given)	none (no result: PfHsp90 yeast 2)
Cc1cc2ccccn2c1C(=O)c1cccc([N+](=O)[O-])c1	none
On1onc2c3cc(-c4ccccc4)nc3ccc21	TIM10 inh 61, NALP3 yeast inh 51 | NALP3 yeast conf 72 | tim10 confirm 53
Cn1c(Cl)c(C(=O)Nc2ccccc2)c2ccccc21	TIM10 inh 51, NALP3 yeast inh 60 | NALP3 yeast conf 82 | Casp1 ASC ctr 56 | NALP3 yeast rt 51 | tim10 confirm 57
Cc1ccccc1C(=O)Nc1scc(-c2ccc(Br)cc2)c1C(=O)O	TIM10 inh 53, NALP3 yeast inh 68 | NALP3 yeast conf 77 | Casp1 ASC ctr inactive | NALP3 yeast rt inactive | tim10 confirm 42
COc1ccccc1OCCCc1c(C)n[nH]c1C	TIM10 inh 52, NALP3 yeast inh 51 | NALP3 yeast conf 88 | Casp1 ASC ctr 95 | NALP3 yeast rt 81 | tim10 confirm 51
CCN1/C(=C/C=C/c2oc3ccc(-c4ccccc4)cc3[n+]2CC)Oc2ccc(-c3ccccc3)cc21	TIM10 inh 63, NALP3 yeast inh 67, tim10-1 inh 61 | NALP3 yeast conf 68 | Casp1 ASC ctr inactive | NALP3 yeast rt inactive | tim10-1 confirm inactive | tim10 confirm 42
COc1ccc(C(=O)NCC(c2cccs2)N2CCc3ccccc32)c(OC)c1 (stereo not given)	none
c1ccc2[nH]c(CSc3nc4ccccc4s3)nc2c1	TIM10 inh 68, NALP3 yeast inh 59 | NALP3 yeast conf 75 | Casp1 ASC ctr 55 | NALP3 yeast rt 61 | tim10 confirm 59
COc1ccc(-n2cc(-c3ccccc3)c3c(=O)[nH]cnc32)cc1	TIM10 inh 51 | NALP3 yeast conf inactive | tim10 confirm 46
N/C(Cc1ccc(Cl)cc1)=N\OC(=O)c1cccc2ccccc12	TIM10 inh 75, NALP3 yeast inh 57, PfHsp90 yeast 2 128 | NALP3 yeast conf 45 | Casp1 ASC ctr 55 | NALP3 yeast rt 51 | tim10 confirm 76
COc1ccc(-c2nc3ccccc3s2)cc1O	TIM10 inh 47, NALP3 yeast inh 73 | NALP3 yeast conf 46 | Casp1 ASC ctr 73 | NALP3 yeast rt 64 | tim10 confirm inactive
COc1cccc(NC(=O)CSc2nnnn2C2CCCC2)c1	none
O=C(CSc1nccn1Cc1ccco1)Nc1ccccc1	none
O=C1CCCN1C(=O)CSc1nnnn1-c1cccc(F)c1	none (no result: PfHsp90 yeast 2)
O=C(Nc1ccc2c(c1)OCCO2)c1cccc(C(=O)Nc2ccc3c(c2)OCCO3)c1	none
O=C(c1ccc(Cl)c([N+](=O)[O-])c1)N1CCN(c2ccccn2)CC1	none
O=C(Nc1cccc(Cl)c1)c1ccc2c(c1)OCCO2	TIM10 inh 60, NALP3 yeast inh 78, tim10-1 inh 50 | NALP3 yeast conf 92 | Casp1 ASC ctr 86 | NALP3 yeast rt 76 | tim10-1 confirm 40 | tim10 confirm 71
Cc1ccc(C(=O)NNC(=S)NC(=O)c2ccc(Cl)cc2)cc1	TIM10 inh 48, NALP3 yeast inh 71 | NALP3 yeast conf 78 | Casp1 ASC ctr 74 | NALP3 yeast rt 72 | tim10 confirm 31
Oc1ccc(-c2n[nH]c(=S)n2Cc2ccccc2)cc1	none
O=C(Nc1cccc(Cl)c1)c1cnn2cccnc12	TIM10 inh 52, NALP3 yeast inh 53 | NALP3 yeast conf 79 | Casp1 ASC ctr inactive | NALP3 yeast rt 56 | tim10 confirm 35
COc1cccc2cc(-c3nc4ccccc4[nH]3)c(=O)oc12	TIM10 inh 54, NALP3 yeast inh 57 | NALP3 yeast conf 54 | Casp1 ASC ctr inactive | NALP3 yeast rt inactive | tim10 confirm 36
CN1CCN(Cn2cc(/C=C/C(=O)c3ccccc3)c3ccccc32)CC1	TIM10 inh 67, NALP3 yeast inh 67, tim10-1 inh 62 | NALP3 yeast conf 74 | tim10-1 confirm inactive | tim10 confirm 65
CCOC(=O)c1ccccc1N1C(=O)CSC1=S	TIM10 inh 48, NALP3 yeast inh 54, tim10-1 inh 49 | NALP3 yeast conf inactive | Casp1 ASC ctr inactive | NALP3 yeast rt inactive | tim10-1 confirm inactive | tim10 confirm 45
Cc1[nH]c2ccccc2c1C(=O)COC(=O)c1ccc([N+](=O)[O-])s1	TIM10 inh 71, NALP3 yeast inh 56 | NALP3 yeast conf 78 | Casp1 ASC ctr 85 | NALP3 yeast rt 87 | tim10 confirm 83
COc1cc2ccccc2cc1C(=O)N(CCN(C)C)c1nc2c(F)cc(F)cc2s1	none
O=C(Oc1ccc2ccc(=O)oc2c1)c1ccccc1	none
O=C(Nc1ccc2c(c1)Cc1ccccc1-2)c1ccncc1	TIM10 inh 57, NALP3 yeast inh 53 | NALP3 yeast conf inactive | tim10 confirm inactive
CC(=O)Nc1ccc(O)c(-c2nc3ccccc3s2)c1	TIM10 inh 46, NALP3 yeast inh 56 | NALP3 yeast conf 67 | tim10 confirm inactive
CC(C)C(=O)NNC(=O)CN1CCN(c2nc(-c3ccccc3)cs2)CC1	none (no result: PfHsp90 yeast 2)
O=C(CNC(=O)c1cccc(Cl)c1)NCCCSc1ccccc1	none
CC(=O)N1c2ccc(S(=O)(=O)NCC3CCC(C(=O)N4CC(C)CC(C)C4)CC3)cc2CC1C (stereo not given)	none
Cc1c(Cc2ccccc2)sc(NC(=O)c2ccco2)c1C(N)=O	TIM10 inh 51, NALP3 yeast inh 85 | NALP3 yeast conf 92 | Casp1 ASC ctr 95 | NALP3 yeast rt 86 | tim10 confirm 51
O=C1C2C3CCC(O3)C2C(=O)N1c1cc(OCC(F)F)cc([N+](=O)[O-])c1 (stereo not given)	none
O=C(NCCc1ccccc1)C(=O)c1cn(CC(=O)N2CCCC2)c2ccccc12	none
Cc1cc(C)c(C)c(S(=O)(=O)N2CCC(C(=O)NNC(=O)c3ccccc3O)CC2)c1C	none
